For assay [1], the system named is Zika virus NS2B-NS3 protease. The assay can be described thus: Primary screen GU AMC qHTS for Zika virus inhibitors (AID 1347154). Note: nearly all actives have a fitted effect of over 70% in size. Note: potency is the fitted concentration of half-maximal effect. In a few lines: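 Unlinked Zika NS2B hydrophilic domain/NS3 protease domain noncovalent complex (25 nM final) in 10 mM Tris-HCl pH 8.0, 0.01% Tween 20, with AMC peptide substrate. Fluorescence (ex 340, em 450 nm) change over 15 min, room temperature; percent inhibition fitted to 4-parameter Hill equation.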

In assay [2] the test system is Zika virus NS2B-NS3 protease (linked construct). The assay can be described thus: Primary screen NINDS Rhodamine qHTS for Zika virus inhibitors (AID 1347160). Note: nearly all actives have a fitted effect of over 55% in size. Summed up:
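In 10 mM Tris-HCl pH 8.0 containing 0.01% Tween 20, linked NS2B-NS3 protease (25 nM final) is exposed to test compounds for 15 min. Cleavage of 1.5 microM Rhodamine110 substrate is tracked by fluorescence over 15 min.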
A general note: Quantitative high-throughput screening tests each substance at several concentrations.

The subject of assay [3] is Zika virus NS2B-NS3 protease (unlinked complex). The assay can be described thus: Primary screen GU Rhodamine qHTS for Zika virus inhibitors: Unlinked NS2B-NS3 protease assay (AID 1347159). Note: nearly all actives have a fitted effect of over 60% in size. Summed up: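 Percent inhibition derives from the 15-min fluorescence change (ex 480, em 540 nm), normalized to no-enzyme and no-inhibitor wells. Reactions contained 25 nM NS2B-NS3 complex and 1.5 microM substrate in 10 mM Tris-HCl pH 8.0.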

The nature of assay [4]: Confirmatory screen GU Rhodamine qHTS for Zika virus inhibitors qHTS (AID 1347157). Note: nearly all actives have a fitted effect of over 70% in size. Note: potency is the fitted concentration of half-maximal effect. In a few lines: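 Unlinked NS2B/NS3, 25 nM; Rhod110 peptide, 1.5 microM; compounds, up to 114 microM. Reaction run 15 min at RT in 10 mM Tris-HCl pH 8.0, 0.01% Tween 20; kinetic fluorescence change fitted with a 4-parameter Hill model.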
Assay [5] is described as follows: ZIKV-mCherry secondary qHTS for Zika virus inhibitors (AID 1347158). Note: top concentration of the series differs between compounds. In a few lines: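 Vero, 5,000 cells/well, o/n 37 °C; cpd pin-transferred in DMSO; ZIKV-mCherry MOI 1, 48-72 h 37 °C; 32% PFA stock fix, Hoechst; imaged 10x DAPI/mCherry; mCherry+ threshold 450 RFU; % infection.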
The nature of assay [6]: Confirmatory screen NINDS Rhodamine qHTS for Zika virus inhibitors (AID 1347161). Note: nearly all actives have a fitted effect of over 60% in size. Note: potency is the fitted concentration of half-maximal effect. Summed up:
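qHTS dose-response: 25 nM linked protease, pH 8.0 Tris/Tween buffer, cpd titration, 15 min RT preinc, 1.5 microM Rhod110 peptide, 15 min reaction (~15% conversion), Ex480/Em540; 4-parameter Hill fit.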

Assay [7] relates to Zika virus NS2B-NS3 protease (linked). The assay can be described thus: 384 well plate NINDS AMC confirmatory qHTS for Zika virus inhibitors (AID 1347163). Note: potency is the fitted concentration of half-maximal effect; nearly all actives have a fitted effect of over 50% in size. To be noted: Recombinant NS2B-NS3 protease, Ac-VKTGKR-AMC fluorescence. Summed up: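 Linked NS2B-NS3 protease (final 5 nM, 30 nM or 60 nM) was preincubated with compounds (final up to 1 mM) for ~15 minutes. Ac-VKTGKR-AMC substrate (final 30 microM) then reacted for 25 minutes at room temperature in the dark. Fluorescence (ex 355/em 460 nm) was normalized to no-enzyme and no-inhibitor controls.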

Values joined by “and” are separate entries in the source; they are usually repeats but may differ in a detail not shown here. Equal entries are not always repeated. Inconclusive results are not listed. Active and inactive are the calls of the source. Calls come from the whole dose curve; as a rule, active = well fitted curve in the direction sought with a large enough effect; inconclusive = small, poorly fitted or top-dose-only effect, or another doubt; inactive = no such curve, though single readings can be large; an effect the other way counts as inactive or inconclusive.

On to `O=C(NCC1CCOCC1)c1cnc(Nc2ccc(Cl)cc2Cl)nc1C(F)(F)F`, for which the Potency entry in assay [1] and in assay [2] was “inactive” in each case.

Regarding `CC(C)(C)NC[C@H](O)c1ccc(O)cc1Cl`, the Potency entry in assay [1] and in assay [2] was “inactive” each time.

As to `O=C(Oc1ccc([N+](=O)[O-])cc1)N1CCN(Cc2cccc(Oc3ccccc3)c2)CC1`, the Potency entry in assay [1], in assay [3] and in assay [2] was “inactive” throughout.

Take `CCOC(=O)Nc1ccc(NCc2ccc(F)cc2)cc1N`: the Potency entry in assay [1], in assay [3] and in assay [2] was “inactive” each time.

Take `CCNC(=O)C[C@@H]1N=C(c2ccc(Cl)cc2)c2cc(OC)ccc2-n2c(C)nnc21`: the Potency entry in assay [1] and in assay [3] was “inactive” throughout.

Turning to `O=C1C(I)=CC(=C(c2cc(I)c(O)c(I)c2)c2ccccc2C(=O)O)C=C1I`, the Potency in assay [1] was 12.8 µM (active); in assay [4], 2.82 µM (active); in assay [6] it was 2.51 µM (active); in assay [7], 50.1 µM (active). The result in assay [5] was inactive.

Take `O=c1[nH]c2ccc(Cl)cc2c(N[C@@H]2CN3CCC2CC3)c1-c1nc2ccccc2[nH]1`: the Potency entry in assay [1] and in assay [2] was “inactive” each time.

For the molecule `CC1=C(O)C(=O)C=C2C1=CC=C1[C@@]2(C)CC[C@@]2(C)[C@@H]3C[C@](C)(C(=O)O)CC[C@]3(C)CC[C@]12C`, the Potency in assay [6] is 5.53 µM (active) and 2.77 µM (active); in assay [7] it was 79.4 µM (active).

In the case of `O=C(O)c1cc(Oc2ccc(C(F)(F)F)cc2Cl)ccc1[N+](=O)[O-]`, the Potency entry in assay [1] is “inactive”. The result in assay [5] was inactive. In addition, the Potency in assay [7] is 562 µM (active).

`CC(=O)Nc1ccc(OC[C@](C)(O)C(=O)Nc2ccc([N+](=O)[O-])c(C(F)(F)F)c2)cc1`: the Potency entry in assay [1], in assay [3] and in assay [2] was “inactive” in each case.

On to `Nc1c(Cl)c(Cl)c(Cl)c(Cl)c1Cl`, for which the Potency entry in assay [1], in assay [4] and in assay [6] was “inactive” in each case.

`O=C(N[C@@H](COc1ccc2[nH]c(=O)[nH]c2c1)c1ccccc1)c1cccn(Cc2ccc(F)c(F)c2)c1=O`: the Potency entry in assay [1], in assay [3] and in assay [2] was “inactive” throughout.

(Values after PubChem BioAssay (NCATS).)
